Test results taken from PubChem BioAssay AID624352 (Sanford-Burnham Center for Chemical Genomics, 2012).
Screen size: about 360,000 compounds; about 2,600 (0.72%) were called active.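 How the source made its calls: active means inhibition of the luminescence signal of 40% or more relative to plate controls, in a single-dose primary screen at 18.75 µM; inactive means the rest.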 For the sample, actives were picked, then their nearest neighbours and some compounds at random.

Experiment: HIF-2a reporter inhibitors, primary screen, luminescence, 786-0 RCC cells (AID 624352)
Conditions: 786-0 RCC cells HIF-2a reporter, luciferase luminescence, overnight; at 18.8 µM; stronger effect = higher value

inhibition, active:
Cc1ccccc1C(CC(=O)c1cccs1)C(C#N)C#N (configuration not stated) 59.7%
O=C(/C(=C/c1cccc(Cl)c1)c1nc2ccccc2[nH]1)c1ccccc1 92.8%
O=C(CCCN1C(=O)/C(=C/c2ccccc2)SC1=S)Nc1ccc(O)cc1 46.2%
COc1ccc(/C=C2/SC(=O)N(CCCCCC(=O)Nc3ccccc3C(=O)O)C2=S)cc1 84.2%
Cc1ccc(-c2noc(CNC(=O)c3ccoc3C)n2)cc1 89%
O=C(Oc1ccc(-c2nc(-c3ccccn3)no2)cc1)c1ccccc1 42.3%
CCOC(=O)C(=Cc1ccccc1OC)C(=O)OCC 56.9%
O=C(CCl)Nc1cccc(CP(=O)(c2ccccc2)c2ccccc2)c1 44.2%
COCCNC(=O)Nc1ccc2nc(-c3ccco3)c(-c3ccco3)nc2c1 42.3%
C=C(C)C(=O)O[C@H]1C/C(C)=C\C(=O)/C=C(\C)[C@H](O)[C@@H]2OC(=O)C(=C)[C@@H]21 92.8%
Cc1cccc(C(=O)Nc2ccc(CC(=O)O)cc2)c1 60.9%
N#C/C(=C/c1cccc([N+](=O)[O-])c1)c1nnc2n1CCCCC2 40.7%
CN(C)CCNC(=O)c1cccc(-c2cnc3c(NC=O)cc(-c4cccc(C(F)(F)F)c4)cn23)c1 79.2%
O=C(CCCN1C(=O)/C(=C/c2ccco2)SC1=S)Nc1ccccc1 45.3%
Cc1[nH]c(=O)c(C(=O)/C=C/c2ccccc2)c2c1CCCC2 72.5%
CC[C@@H]1Cc2cc(O)ccc2C2=C1c1ccc(O)cc1C[C@H]2CC 45.9%
COc1ccccc1-n1nnnc1S(=O)(=O)Cc1ccc(Cl)cc1 86%

inhibition, inactive:
CCCCCCCCCCOC(=O)C[N+](C)(C)CC1CCCCC1O (configuration not stated) 7.58%
Cc1cc(C)n(C(=O)CCNC(=O)c2ccccc2Cl)n1 5.47%
Cc1cc(C)c2c(NC(=O)C3CC3)nn(C)c2n1 0.567%
O=C(COc1cccc(F)c1)Oc1ccc(C(=O)c2ccccc2)cc1 -3.52%
O=C(c1cn(-c2ccccc2)nc1-c1cccnc1)N1CCN(S(=O)(=O)c2ccccc2F)CC1 9.12%
Cc1ccc(CNC(=O)COC(=O)C2CCC2)cc1 2.35%
COCC(C)n1c(SCC(=O)NC2CCCCC2C)nc2ccccc2c1=O (configuration not stated) 15%
CNC(=O)NC(=O)C(C)N1CCN(C/C=C/c2ccccc2)CC1 (configuration not stated) 16.3%
COc1ccc(NC(=O)COC(=O)CNC(=O)C2CCCCC2)cc1 12.4%
OCCCNC(c1ccccc1)c1ccc(O)cc1 (configuration not stated) 1.29%
CN(C)CCn1c2c(c(SCC(=O)NCc3ccccc3)nc1=O)CCC2 11.3%
NS(=O)(=O)c1cc2c(cc1Cl)NC(C(Cl)Cl)NS2(=O)=O (configuration not stated) 2.3%
CC(NC(=O)C(=O)NN=C1CCC(C(C)(C)C)CC1)c1ccccc1 (configuration not stated) 13.2%
O=C(CNCc1ccc(Cl)cc1)Nc1cccc(C(=O)O)c1 2.72%
CN(CCC(=O)Nc1cc(S(=O)(=O)N(C)C)ccc1Cl)CC(=O)Nc1ccc(F)cc1 11.6%
CC(C)C(=O)NC(NC(=S)NC1CCS(=O)(=O)C1)C(Cl)(Cl)Cl (configuration not stated) -1.77%
Cc1ccc(S(=O)(=O)NCC(=O)N(CC(=O)NCC2CCCO2)c2cccc(F)c2)cc1 (configuration not stated) 8.25%
COC(=O)c1c(NC(=O)CCN2CCOCC2)sc2c1CCCC2 5.82%
COc1ccc(CNC(=O)COc2ccccc2C(=O)c2cnn(-c3ccccc3)c2)cc1OC -184%
Cc1cccc(C)c1NC(=O)CCS(=O)(=O)c1cccc2nsnc12 4.25%
Cc1c(C)c2cc3c4c(oc3c(C)c2oc1=O)CCCC4 -31.5%
Cc1cccc(C)c1NC(=O)CNC(=O)c1c(C)nn(-c2ccccc2)c1C 0.612%
O=S1(=O)CCC(NC(=S)SCc2ccccc2Br)C1 (configuration not stated) 37.1%
CC(C)(C)OC(=O)N/N=C/c1ccc(C(=O)O)cc1 4.48%
C[C@H]1Cn2cnc(C(=O)N[C@@H](Cc3c[nH]c4ccccc34)C(=O)OC(C)(C)C)c2C(=O)N1 -4.95%
CC(=O)N(CN1C(=O)C2C3C=CC(C3)C2C1=O)c1cccc(Cl)c1 (configuration not stated) 9.8%
Cc1cccc(OCC(=O)OCC(=O)Nc2ccc(Cl)cn2)c1 11.3%
COc1ccc(NC(=O)CN2C(=O)COc3ccc(S(=O)(=O)N4CCOCC4)cc32)cc1 -0.73%
CCn1cc(CNC(=O)c2cc([N+](=O)[O-])c(C)c([N+](=O)[O-])c2)cn1 8.39%
O=C(CSc1nc2cccc(F)c2c(=O)n1-c1ccccc1)Nc1ccc2c(c1)CCC2 -5.39%
O=S1(=O)CC(N2CCN(Cc3ccccc3F)CC2)CN1Cc1cn(Cc2cccc(C(F)(F)F)c2)nn1 (configuration not stated) 1.15%
COCCn1c(SCC(=O)Nc2ccccc2F)nc2c(c1=O)SCC2 1.2%
O=C(NCCc1c[nH]c2ccc(Cl)cc12)c1ccc([N+](=O)[O-])cc1 -9.18%
CCN(CC)S(=O)(=O)c1cccc(-c2n[nH]c(=S)n2/N=C/c2ccc(C(=O)OC)cc2)c1 20.2%
NCCCCCC(=O)N/N=C/c1ccc2nccnc2c1 7.39%
CC(C)[C@H](NC(=O)c1ccccc1F)C(=O)Nc1cccc(S(=O)(=O)N2CCOCC2)c1 6.68%
O=C(CNCc1ccco1)Nc1cc(S(=O)(=O)N2CCOCC2)ccc1N1CCCC1 12.6%
COc1cc2c(cc1OC)CC1(CCCCC1)N=C2 10.1%
CN(C)CCn1c2c(c(SCC(=O)Nc3ccccc3C(F)(F)F)nc1=O)CCCC2 11.7%
O=C1CCC(=O)N(c2ccccc2)N1 9.24%
C=CCSc1nnc(N2C(=O)C(O)=C(C(=O)c3ccco3)C2c2ccc(F)cc2)s1 (configuration not stated) -55.2%
CCOC(=O)c1[nH]c(C)c(C(=O)OCC(=O)N2c3ccccc3CC2C)c1C (configuration not stated) 2.58%
COC(=O)CSc1nc2c(c(C3CC=CCC3)c1C#N)CCC2 (configuration not stated) 0.0766%
O=C(c1ccc(Cl)c(S(=O)(=O)N2CCCCCC2)c1)N1CCN(c2ccc(O)cc2)CC1 11.3%
C=CCN1C(=NC(=O)COc2ccccc2)SC2CS(=O)(=O)CC21 (configuration not stated) 4.93%
CC(CC(=O)O)CC(=O)NNC(=O)c1cccc(Br)c1 (configuration not stated) 15.7%
O=C(O)c1ccccc1OCc1ccccc1Cl 10%
CC1(C(=O)NS(=O)(=O)c2cccc(OC(F)F)c2)CCN1C(=O)COc1ccc(Cl)cc1 (configuration not stated) 6.16%
O=C(CN1C(=O)NC2(CCOc3ccccc32)C1=O)NCc1ccc(F)cc1 (configuration not stated) 7.05%
C=CCn1c(SCCOc2ccc(OC)cc2)nnc1C(NC(=O)c1ccc(OC)cc1)C(C)C (configuration not stated) 26.4%
COc1ccc(C2=NO[C@@H]3C(=O)N(Cc4ccccc4)C(=O)[C@H]23)cc1OC 16.2%
Cc1cccc(NC(=O)C2CCCN(C(=O)NCc3ccccc3)C2)c1C (configuration not stated) 0.73%
CC(C)c1ccc2c(c1)c(SC(C)(C)C)c(CC(C)(C)C(=O)O)n2Cc1ccc(Cl)cc1 -26.8%
CCCc1nc2c([nH]1)C(c1cccnc1)C(C#N)=C(N)O2 (configuration not stated) 20.2%
COC(=O)c1ccc(COC(=O)c2cnccn2)cc1 9.27%
Cn1c(=O)n(C)c2cc(CNc3ccc(N4CCOCC4)c(C(=O)O)c3)ccc21 15.1%
COc1cc(C(=O)NCc2nnc(SCC(=O)c3ccc(Cl)cc3)o2)cc(OC)c1OC 5.32%
CCOC(=O)c1c(C)[nH]c(C2=NNC(=NC(C)COC)SC2)c1C (configuration not stated) -141%
CC(C)(C)CC(=O)Nc1nc(C(N)Cc2ccc(C(F)(F)F)cc2)cs1 (configuration not stated) 11.1%
CCN(Cc1ccccc1)C(=O)CN1C(=S)NC(C)(C)CC1C (configuration not stated) 4.59%
O=C(NCCc1cccc(F)c1)C1CC(O)CN1C(=O)Nc1ccccc1 (configuration not stated) 17.9%
CC(=O)N1c2ccc(S(=O)(=O)N3CCCC(C(=O)Nc4ccc(C)cc4C)C3)cc2CC1C (configuration not stated) 17%
Cc1ccc(N(Cc2ccccc2O)C(=O)c2ccccc2F)cc1 16.1%
CC(=O)Nc1ccc(NC(=O)C(C)OC(=O)c2ccccc2C(=O)c2ccc(Cl)c([N+](=O)[O-])c2)cc1 (configuration not stated) 19.2%
CN(C)C(=O)c1ccc(NC(=O)c2ccccc2-c2ccccc2)cc1 19.3%
CC1CCCCN1S(=O)(=O)CCNC(=O)c1ccccc1 (configuration not stated) 2.54%
Cc1c(CCC(=O)N[C@@H](CC(C)C)C(=O)O)c(=O)oc2c(C)c3oc4c(c3cc12)CCCC4 31.2%
CC(C)Cc1ccc(C(C)C(=N)N)cc1 (configuration not stated) 25.6%
CC1CCCN(C(=O)c2ccc3c(c2)C(=O)N(CCC2=CCCCC2)C3=O)C1 (configuration not stated) 2.05%
Fc1ccc(CNc2nc3ccccc3n3nnnc23)cc1 -134%
CC(C)C(C(=O)NC1CCCCC1)N(CC1CCCO1)C(=O)CNS(=O)(=O)c1ccc(F)cc1 (configuration not stated) 12.1%
COc1ccc(-c2nc3c(s2)CCc2onc(-c4ccc(OC)cc4)c2-3)cc1 -8.84%
OC(c1ccccc1)c1nccn1Cc1ccccc1 (configuration not stated) 6.44%
CCOc1ccc(NCCC(=O)c2ccc3c(c2)OCO3)cc1 -129%
COc1ccc(OC)c2c(N)c(C#N)c(C(F)(F)C(F)(F)F)nc12 8.83%
